A selection: hits, their analogues and other compounds. The true share with any hit is near 9.4%.
NPC1 prom act – qHTS Assay for NPC1 Promoter Activators; AID 485313, 2010; Huh7 NPC1 promoter luciferase reporter, 24 h; hit rate 2.4% among 320,000; Potency, µM (highest dose often 9.22 µM), without a hit: at the highest dose activation, hits mostly activators; further: % of control where 0% means no effect; nearly all actives have a fitted effect of over 60% in size
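Huh7 reporter cells (NPC1 promoter driving luciferase) are dosed with compound for 24 h at 37 °C, 5% CO2; luciferase detection reagent is then added and luminescence measured after 10 min at ambient temperature.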
Rab9 prom act – qHTS Assay for Rab9 Promoter Activators; hit rate 2.8% among 320,000; AID 485297, 2010; Huh7 Rab9 promoter-luciferase reporter, luminescence, 24 h; Potency, µM (highest dose often 9.22 µM), for the others: at the top dose activation, negative = inhibition, most hits filed as activators; further: % of control where 0% means no effect; nearly all actives have a fitted effect of over 60% in size
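Cell-based reporter: Huh7 stable for Rab9 promoter-driven luciferase, plated in reduced-serum medium with 10% FBS at 1500 cells/well, compound-treated 24 h at 37 °C, luminescence read after 10 min reagent.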
FLuc counter – qHTS profiling assay for firefly luciferase inhibitor/activator using purifed enzyme and Km concentrations of substrates (counterscreen for miR-21 project); purified FLuc, Km substrates, luminescence inhibition; hit rate 6.9% among 360,000; Luciferin 4-monooxygenase (Photinus pyralis), P08659; Potency, µM (titrated, usually from 57.5 µM), for the others: at the highest dose activity change, negative = inhibition, usual class: inhibitors;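 further: plate controls were vehicle for no effect and reference inhibitor for full effect; nearly all actives have a fitted effect of over 55% in size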
Target sequence (P08659 whole entry, looked up): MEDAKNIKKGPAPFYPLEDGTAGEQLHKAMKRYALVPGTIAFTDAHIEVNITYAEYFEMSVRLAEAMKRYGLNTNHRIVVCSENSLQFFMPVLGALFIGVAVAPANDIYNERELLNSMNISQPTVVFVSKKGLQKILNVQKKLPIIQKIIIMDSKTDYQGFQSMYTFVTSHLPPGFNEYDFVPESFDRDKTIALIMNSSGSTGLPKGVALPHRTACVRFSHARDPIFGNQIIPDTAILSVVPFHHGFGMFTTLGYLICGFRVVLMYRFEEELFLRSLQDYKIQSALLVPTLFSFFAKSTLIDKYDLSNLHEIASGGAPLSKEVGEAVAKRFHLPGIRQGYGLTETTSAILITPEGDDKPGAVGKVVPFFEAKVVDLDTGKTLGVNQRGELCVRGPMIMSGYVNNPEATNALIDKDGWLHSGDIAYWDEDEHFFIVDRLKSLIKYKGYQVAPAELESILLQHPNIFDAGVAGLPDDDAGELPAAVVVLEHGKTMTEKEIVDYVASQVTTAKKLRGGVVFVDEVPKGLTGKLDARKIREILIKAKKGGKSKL
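Purified P. pyralis luciferase (10nM final) with 10uM D-luciferin and 10uM ATP (Km levels) in 50mM Tris acetate pH 7.5, 10mM Mg acetate, 0.01% Tween-20, 0.05% BSA; qHTS 6-point titration, ~60 µM downward; luminescence read.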
ELG1 genotoxic – qHTS screen for small molecules that induce genotoxicity in human embryonic kidney (HEK293T) cells expressing luciferase-tagged ELG1. AID 504466, 2011. hit rate 1.3% among 330,000. Potency, µM (top dose mostly 46 µM), without a hit: at the top dose activity change, positive = activation, hits mostly activators. HEK293T ELG1-luciferase reporter, luminescence, 16 h; further: % of control where 0% means no effect; nearly all actives have a fitted effect of over 60% in size
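DMSO vehicle served as control against compound-treated ELG1-luciferase HEK293T cells; exposure lasted 16 hr at 37 °C and 5% CO2, followed by ONE-Glo luminescence detection after 30 min.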
SMN2 splice up – qHTS Assay for Enhancers of SMN2 Splice Variant Expression; HEK293 SMN2-luciferase splicing reporter, luminescence, 30-36 h; Potency, µM (top dose mostly 46.1 µM), without a hit: at the top dose activity change, positive = activation, usual class: activators; hit rate 2.8% among 210,000; further: % of control where 0% means no effect; nearly all actives have a fitted effect of over 55% in size
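HEK293 cells carry an SMN2 […]–luciferase reporter in which exon 7 inclusion puts luciferase in frame. Cells were plated 10-12 h before compound addition, then incubated 30-36 h at 37C. ONE-Glo luminescence was read; sodium butyrate at 4.5 mM final served as control.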
ELG1 DNA repair – qHTS screen for small molecules that inhibit ELG1-dependent DNA repair in human embryonic kidney (HEK293T) cells expressing luciferase-tagged ELG1. HEK293T ELG1-luciferase reporter, luminescence, 16 h; DNA damage induced by 5-fluorouridine. hit rate 2.3% among 330,000. Potency, µM (top dose mostly 46.1 µM), inactives show top-dose activity change, negative = inhibition, usual class: inhibitors; further: on the % scale 0 is the no-effect control and ±100 the full control effect; nearly all actives have a fitted effect of over 55% in size
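Step one: seed 2,000 cells per well. Step two: pin-transfer compound or DMSO alongside 5-fluorouridine. Step three: incubate 16 hr, 37 °C, 5% CO2. Step four: add ONE-Glo, wait 30 min, read luminescence.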
An asterisk follows results filed as active; ? = inconclusive; . = no result shown; [ ] = another dose, or the depositor's remark. The call rests on the fitted dose curve; in most records, active means well fitted curve in the direction sought with a large enough effect; inconclusive means small, poorly fitted or top-dose-only effect, or another doubt; inactive means no such curve, though single readings can be large; an effect the other way counts as inactive or inconclusive. Potency means the concentration at half of the fitted maximal effect.

SMILES	NPC1 prom act	Rab9 prom act	FLuc counter	ELG1 genotoxic	SMN2 splice up	ELG1 DNA repair
COc1cc(CC(=O)Nc2nc(C)cs2)cc(OC)c1OC	-5%	-1%	-1%	-1%	-26%	15µM*
CC(C)Oc1ccc(OCCn2c(=S)[nH]c3c(N)ncnc32)cc1	-3%	-1%	27µM*	?	-27%	-4%
COc1ccc(O)c(/C=N/NC(=O)c2ccc(N3CCCC3=O)cc2)c1	-34%	-16%	-12%	-3%	.	8%
CCOC(=O)N1CCN(CCC(=O)Nc2cccc(F)c2)CC1	.	.	-1%	.	7%	.
Cc1ccc(/C=N/NC(=O)c2ccoc2C)s1	?	3.2µM*	15µM*	?	10µM*	?
COC(=O)Cn1ncn2c(cc3oc(C)cc32)c1=O	?	2.5µM*	15µM*	?	?	?
O=C(c1cc(-c2ccc(F)cc2)on1)N1CCOCC1	1.1µM*	1.6µM*	6µM*	?	.	?
Cc1ccc(N=Nc2ccc(O)c3ncccc23)cc1C	-18%	-9%	11µM*	10%	.	?
CCCSc1nsc(NC(=O)CC)n1	0.28µM*	0.11µM*	0.67µM*	?	.	?
Cc1cc(-c2ccc(N=Nc3c(S(=O)(=O)O)cc4cc(S(=O)(=O)O)cc(N)c4c3O)c(C)c2)ccc1N=Nc1c(S(=O)(=O)O)cc2cc(S(=O)(=O)O)cc(N)c2c1O	-13%	-12%	21µM*	-44%	.	7.3µM*
COc1ccc(-c2cn3nc(N4CCC(C(=O)NCc5cccc(Cl)c5)CC4)sc3n2)cc1	.	.	6%	.	.	.
O=C(CSc1nnc(-c2ccccc2)c(-c2ccccc2)n1)NC1CCCC1	.	.	-11%	.	.	.
Cc1ccc(C2=Nc3ccccc3N(CC(=O)Nc3ccccc3C)C(=O)C2)cc1C	.	.	11µM*	.	.	.
COc1ccc(/C=C2\Sc3ccc(C(=O)N4CCc5ccccc5C4)cc3N(C)C2=O)cc1	-5%	-4%	?	-5%	10%	-2%
CC(C)CCNC(=O)c1ccc(Cl)c(NC(=O)Cc2ccccc2)c1	-1%	-2%	-11%	-1%	9%	-1%
CC(=O)Nc1ccc2c(c1)OCCOCCOc1cc(NC(C)=O)ccc1OCCOCCOCCO2	7%	1%	0%	0%	4%	-1%
Cc1ccc2c(c1)C(c1ccccc1)N(C(=O)c1cccc([N+](=O)[O-])c1)CC(=O)N2 (configuration not stated)	-5%	-3%	-1%	-12%	.	13µM*
COc1ccc2c(c1)C(=O)[C@H](OC(=O)Nc1ccc(OC(F)F)cc1)[C@@H](c1ccc(OC)c(Br)c1)O2	.	.	.	.	0%	.
CN(Cc1nc2c(s1)CCCC2)C(=O)CCc1nnc(-c2ccccc2)o1	14%	23%	?	16%	.	?
CSc1ccccc1OCc1cc(C(=O)NC(C)CCn2cccn2)no1 (configuration not stated)	-3%	1%	?	-3%	.	-2%
O=C(NC1CCCc2ccccc21)c1ccc2c(c1)sc1nc(-c3ccccc3)cn12 (configuration not stated)	.	.	-2%	.	.	.
CC(C)c1c(C(=O)N/N=C/c2ccoc2)nnn1-c1nonc1N	0%	0%	?	3%	.	7%
CCOC(=O)N1CCN(C(=O)CCCn2c(=S)[nH]c3ccc(Br)cc3c2=O)CC1	-1%	-4%	0%	-19%	?	23µM*
CCc1nnc(NC(=O)CSc2ccc(-c3ccc(F)cc3)nn2)s1	2%	-3%	11µM*	?	?	13%
OCc1cn(-c2ccccc2)nc1-c1ccc(-c2nn(-c3ccccc3)cc2CO)cc1	-7%	-6%	0%	-8%	-13%	?
SMILES	NPC1 prom act	Rab9 prom act	FLuc counter	ELG1 genotoxic	SMN2 splice up	ELG1 DNA repair
Cc1ccccc1NC1=C/C(=N\S(=O)(=O)c2ccc(C(=O)O)cc2)c2ccccc2C1=O	-36%	-30%	?	-11%	.	12µM*
CC1=NN(c2ccccc2)C(=O)C1C(=O)C(=O)Nc1ccc(F)cc1 (configuration not stated)	?	3.2µM*	9.5µM*	?	.	?
Cc1nc(-c2ccc(Cl)cc2)sc1C1(C)CC(c2cccc(F)c2)=NO1 (configuration not stated)	14%	-4%	24µM*	14%	.	?
Cc1cc(C)nc(NS(=O)(=O)c2ccc(N3Cc4ccccc4C3=O)cc2)n1	-1%	-8%	0%	3%	4%	17%
CC(=O)Oc1cccc(-c2nc3ccccc3c(=O)o2)c1	-1%	0%	19µM*	1%	.	-8%
COC(=O)c1ccccc1OCC(=O)NC1CCCCC1	16%	23%	?	21µM*	5%	14%
O=C(N/N=C/c1cccnc1)c1ccc(NC(=O)c2ccc(Cl)cc2)cc1	1%	-1%	-3%	-6%	.	-4%
O=C(Nc1ccc(F)cc1F)c1ccc2c(c1)CCN2S(=O)(=O)c1ccc(Cl)cc1	.	.	4%	.	2%	.
COc1ccc(NC(=O)c2cc(-c3ccccc3Cl)no2)cc1	1%	-3%	9.5µM*	8%	-9%	3%
Cc1ccc(S(=O)(=O)Cc2cc(F)c([N+](=O)[O-])cc2[N+](=O)[O-])cc1	-28%	-31%	-19%	-10%	.	16µM*
COc1ccc(COCC(O)CN2CCN(S(=O)(=O)c3ccc(C(C)C)cc3)CC2)cc1 (configuration not stated)	-6%	8%	1%	-3%	.	13µM*
C=C(Br)CN(C)CC(=C)Br	.	.	.	.	5%[9.22 µM]	.
CCOC(=O)C1CCCN(C(=O)c2cc(COc3ccc(C)nc3)on2)C1 (configuration not stated)	16%	17%	?	-2%	.	?
Cc1ccnc2ccc(-c3nc4ccccc4o3)cc12	?	3.5µM*	5.4µM*	?	18µM*	?
CCC1OC(=O)C[C@H](O)C(C)[C@@H](O[C@@H]2OC(C)C(O)C(N(C)C)C2O)C(CCN2CC(C)CC(C)C2)CC(C)C(=O)/C=C/C(C)=C\[C@@H]1COC1OC(C)C(O)C(OC)C1OC (some centres not stated)	.	.	.	.	-12%	.
Cc1cc(NC(c2nnc(-c3ccccc3)o2)c2ccccc2F)ccc1Br (configuration not stated)	.	.	-5%	.	.	.
COc1cc2ccccc2cc1C(=O)Nc1ccccc1Cl	?	26%	3.4µM*	?	.	?

Screening results as filed in PubChem.
